From the supplement of paper PMC7411640 come the findings set out here.

Counter-ions that a name gives are not always drawn.

The assay relates to MDA-MB-468. The assay can be described thus: phospho-S6 immunofluorescence (DAPI-normalised), per-plate z-score; higher = higher phospho-S6 signal (less pathway suppression). The settings on record: 24 h. As for the experimental part: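 GPCR-targeted compound library (MedChemExpress HY-L006) tested on MDA-MB-468 PTEN-null TNBC cells in 384-well plates at 0.1, 1 or 10 uM, combined with vehicle, GDC0941 450 nM or lapatinib 1 uM, for 24 h. Phospho-S6 (S240/244) immunofluorescence normalised to DAPI and expressed as a per-plate z-score; values are the mean of biological triplicates.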

With `CCC(=O)OCC(=O)[C@@]1(OC(=O)CC)[C@@H](C)C[C@H]2[C@@H]3CCC4=CC(=O)C=C[C@]4(C)[C@@]3(F)[C@@H](O)C[C@@]21C` [Betamethasone dipropionate] (compound 10 µM), the “phospho-S6 immunofluorescence (z-score)” value (co-treatment: GDC0941 450 nM) was -0.51, the “phospho-S6 immunofluorescence (z-score)” value (co-treatment: lapatinib 1 uM) was -0.45 and the “phospho-S6 immunofluorescence (z-score)” value (co-treatment: vehicle) was determined as 0.82.
The like results for `CNc1nc(NCc2ccc(NS(C)(=O)=O)cc2Cl)cc(-c2ccccn2)n1` (compound 10 µM) were, in that order, -3.45, -5.07 and -4.83.
For the molecule `CC(=O)N[C@H](Cc1ccc2ccccc2c1)C(=O)N[C@H](Cc1ccc(Cl)cc1)C(=O)N[C@H](Cc1cccnc1)C(=O)N[C@@H](CO)C(=O)N(C)[C@@H](Cc1ccc(O)cc1)C(=O)N[C@H](CC(N)=O)C(=O)N[C@@H](CC(C)C)C(=O)N[C@@H](CCCCNC(C)C)C(=O)N1CCC[C@H]1C(=O)N[C@H](C)C(N)=O` [Abarelix] (compound 10 µM), the “phospho-S6 immunofluorescence (z-score)” value is, setting by setting: (co-treatment: GDC0941 450 nM) 0.77; (co-treatment: lapatinib 1 uM) 0.65; (co-treatment: vehicle) -0.38.
In the same order, the values of `C#CCOc1ccc2c(c1)c(-c1ccc(C(C)C)cc1)nc(=O)n2C(C)C` [Calcium-Sensing Receptor Antagonists I] (compound 10 µM) are -3.51, -4.39 and -4.18.
In the same order, the values of `CC(C)=CCC[C@](C)(O)[C@H]1CC[C@]2(C)[C@@H]1[C@H](O)C[C@@H]1[C@@]3(C)CC[C@H](O)C(C)(C)[C@@H]3[C@@H](O)C[C@]12C` [(20S)-Protopanaxatriol] (compound 10 µM) are -1.71, -2.12 and -0.03.
Take `O=C(NCC(=O)N1CC[C@H](N[C@H]2CC[C@@](O)(c3ccc(-c4ncccn4)cn3)CC2)C1)c1cccc(C(F)(F)F)c1` (compound 10 µM): the “phospho-S6 immunofluorescence (z-score)” value is -0.86 (co-treatment: GDC0941 450 nM), -0.77 (co-treatment: lapatinib 1 uM) and 0.76 (co-treatment: vehicle).
Regarding `OCCOCCN1CCN(C(c2ccccc2)c2ccc(Cl)cc2)CC1` (configuration not stated) [Hydroxyzine (dihydrochloride)] (compound 10 µM), the “phospho-S6 immunofluorescence (z-score)” value (co-treatment: GDC0941 450 nM) was 0.45, the “phospho-S6 immunofluorescence (z-score)” value (co-treatment: lapatinib 1 uM) was -0.69 and the “phospho-S6 immunofluorescence (z-score)” value (co-treatment: vehicle) was 0.24.
As to `Cn1c(=O)c2nc[nH]c2n(C)c1=O` [Theophylline] (compound 10 µM), the “phospho-S6 immunofluorescence (z-score)” value (co-treatment: GDC0941 450 nM) amounted to 0.11, the “phospho-S6 immunofluorescence (z-score)” value (co-treatment: lapatinib 1 uM) was 0.16 and the “phospho-S6 immunofluorescence (z-score)” value (co-treatment: vehicle) was 0.71.
The like results for `COc1ccc(CNC(=O)c2cc(-c3cncc(C)c3)ncc2-c2nccs2)nc1OC` (compound 10 µM) were, in that order, -0.61, -0.5 and 0.26.
For the molecule `CN1CCN2c3ncccc3Cc3ccccc3C2C1` (configuration not stated) [Mirtazapine] (compound 10 µM), the “phospho-S6 immunofluorescence (z-score)” value (co-treatment: GDC0941 450 nM) came out at 0.65, the “phospho-S6 immunofluorescence (z-score)” value (co-treatment: lapatinib 1 uM) was found to be 0.99 and the “phospho-S6 immunofluorescence (z-score)” value (co-treatment: vehicle) was -0.48.
On to `CNC(=C[N+](=O)[O-])NCCSCc1csc(CN(C)C)n1` [Nizatidine] (compound 10 µM), for which the “phospho-S6 immunofluorescence (z-score)” value reads like this: (co-treatment: GDC0941 450 nM) -1.38; (co-treatment: lapatinib 1 uM) 0.52; (co-treatment: vehicle) 1.38.
Turning to `C[C@@H](O)[C@@H]1NC(=O)[C@H](CCCCN)NC(=O)[C@@H](Cc2c[nH]c3ccccc23)NC(=O)[C@H](Cc2ccccc2)NC(=O)[C@@H](NC(=O)[C@H](N)Cc2ccccc2)CSSC[C@@H](C(=O)N[C@H](CO)[C@@H](C)O)NC1=O` [Octreotide (acetate)] (compound 10 µM), the “phospho-S6 immunofluorescence (z-score)” value was 0.59 (co-treatment: GDC0941 450 nM), 1.9 (co-treatment: lapatinib 1 uM) and -0.73 (co-treatment: vehicle).
In the same order, the values of `CSc1ccc2c(c1)N(CCC1CCCCN1C)c1ccccc1S2` (configuration not stated) [Thioridazine (hydrochloride)] (compound 10 µM) are -5.09, -8.27 and -7.88.
On to `CCCCN1CCC(CNC(=O)c2c3n(c4ccccc24)CCCO3)CC1` [Piboserod] (compound 10 µM), for which the “phospho-S6 immunofluorescence (z-score)” value by setting is: (co-treatment: GDC0941 450 nM) -0.39; (co-treatment: lapatinib 1 uM) -0.44; (co-treatment: vehicle) 0.08.
